HCV inhibitor – HCV inhibition. Huh7.5.1 HCVcc-Cre infection, luciferase reporter, 44 h. hit rate 3.4% among 340,000. Potency, µM (titrated, usually from 41.8 µM), without a hit: at the highest dose activity change, negative = inhibition, hits mostly inhibitors; also: potency is read from the fitted curve at half-maximal effect
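1,000 cells/well; 4 h culture; + compound; + HCVcc-Cre (~0.5 moi); 44 h; luciferase substrate, RT 15 min; read 15 sec.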
FMDV inh – foot and mouth disease virus antiviral activity; FMDV antiviral cell-based qHTS; Potency, µM (series often up to 57.9 µM), for inactives: at the highest dose activity change, negative = inhibition, usual class: inhibitors; hit rate 1.2% among 410,000; AID 1159524; calls by dose curve; tested in HEK293T cells; also: read-out not given here; potency is read from the fitted curve at half-maximal effect; nearly all actives have a fitted effect of over 45% in size
Marburg entry inh – inhibitors of Marburg virus binding or cell entry | Potency, µM (doses to about 37.8 µM), for the others: at the top dose activity change, negative = inhibition, actives largely listed as inhibitors | AID 540276 | hit rate 1.8% among 300,000 | Marburg virus pseudotyped entry inhibition, cell reporter; calls by dose curve; tested in HEK293 cells; also: potency is read from the fitted curve at half-maximal effect
HCMV inh – blocks human cytomegalovirus replication; HFF cells, HCMV-luciferase reporter, 72 h; stronger effect = lower value; hit rate 4.5% among 410,000; activity change, negative = inhibition, % at 57.5 µM; in the data active = activity change below about -60%; inconclusive = no clear call, values can overlap the other calls; inactive = above about -39%
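Compounds were evaluated in HFFs infected with an HCMV luciferase reporter virus (MOI 1 PFU/cell). Luciferase in lysates collected 72 h post infection served as the replication measure.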
FBPA Giardia inh – inhibitors of Giardia lamblia fructose-1,6-bisphosphate aldolase; A8B2U2; purified Giardia FBPA; Potency, µM (highest dose often 59.6 µM), for the others: at the highest dose activity, negative = inhibition, hits mostly inhibitors; hit rate 0.71% among 290,000; AID 2451; also: potency is read from the fitted curve at half-maximal effect; nearly all actives have a fitted effect of over 55% in size
Target sequence (A8B2U2 whole entry, looked up): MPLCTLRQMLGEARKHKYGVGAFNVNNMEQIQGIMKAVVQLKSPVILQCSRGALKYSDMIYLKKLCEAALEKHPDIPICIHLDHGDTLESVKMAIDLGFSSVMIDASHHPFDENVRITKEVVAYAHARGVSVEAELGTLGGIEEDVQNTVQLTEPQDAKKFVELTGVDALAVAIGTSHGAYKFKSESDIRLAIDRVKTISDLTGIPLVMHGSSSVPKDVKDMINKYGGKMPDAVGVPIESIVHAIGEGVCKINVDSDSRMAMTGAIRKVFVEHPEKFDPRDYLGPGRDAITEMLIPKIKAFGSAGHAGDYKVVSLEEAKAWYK
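40 nM FBPA preincubated 10 min at RT with compound (up to 57.5 uM final), then substrate plus GAPDH/TPI/NAD/arsenate coupling and diaphorase/resazurin added. Fluorescence read after 20 min at RT, 525/598 nm.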
LASV entry inh – Lassa virus entry inhibition; Lassa virus pseudotype entry inhibition, cell reporter; Potency, µM (top dose mostly 37.9 µM), for the others: at the top dose activity change, negative = inhibition, usual class: inhibitors; hit rate 1.2% among 300,000; AID 540256; calls by dose curve; tested in HEK293 cells; also: potency is read from the fitted curve at half-maximal effect; nearly all actives have a fitted effect of over 50% in size
* hit, by the source's call; ? = inconclusive; . = no result given; ! = a repeat was not active; [ ] = dose if it differs, or a comment. Sampled rows, rich in hits. Any-hit rate of the full collection: about 8.3%. Unless noted, calls follow the shape of the dose curve; as a rule, active = well fitted curve in the direction sought with a large enough effect; inconclusive = small, poorly fitted or top-dose-only effect, or another doubt; inactive = no such curve, though single readings can be large; an effect the other way counts as inactive or inconclusive. % is scaled to controls: 0 for no effect and ±100 for the full control effect.

SMILES	HCV inhibitor	FMDV inh	Marburg entry inh	HCMV inh	FBPA Giardia inh	LASV entry inh
O=C(CNC(=O)c1cccs1)c1ccc(F)cc1	-2%	-26%	?	-75*	-7%	-22%
CC(=O)c1ccc(NC(=S)Nc2ccc3cn[nH]c3c2)cc1	0%	27%	10%[14.2 µM]	-68*	-22%	-30%
C/C(N)=C(/C#N)C(=O)COC(=O)Cc1coc2ccc3ccccc3c12	-22%	5%	?	-68*	-1%	-7%
CCN(C(=O)C(NS(=O)(=O)c1ccc(Br)s1)c1ccccc1)c1ccc(C)c(C)c1 (stereo not drawn)	.	-24%	?	-64*	.	?
COCCCNC(=O)c1c(NC(=O)c2nc(S(C)(=O)=O)ncc2Cl)sc2c1CCCC2	.	-18%	14%[46.1 µM]	10	.	20%[46.1 µM]
Cc1ccc(C[C@H]2CC(=O)N(c3ccc4c(c3)OCCO4)C2=O)cc1	.	.	11%[46.1 µM]	.	.	.
CC1=NN(C(C#N)c2ccccc2C)C(C)(C)C1 (stereo not drawn)	28%	-7%	-8%	-65*	-2%	-2%
Cc1ccc(Cl)cc1NC(=O)Cn1c(=O)n(CCC(=O)NCc2ccc3c(c2)OCO3)c(=O)c2sccc21	.	12%	-26%[46.1 µM]	-15	.	11%[46.1 µM]
Cc1cc(C)c2c(N=CN(C)C)c(C(=O)N3CCN(c4ncccn4)CC3)sc2n1	?	-5%	-26%[46.1 µM]	11	3%	-7%
CCc1cccc(-n2nnc(S(=O)(=O)c3ccc(OC)cc3)c2C)c1	.	?	?	-35	.	?
Cc1ccc(N(CC(=O)NCCc2ccccc2)C(=O)c2csnn2)cc1	-12%	3%	-8%[46.1 µM]	-88*	2%	-13%[46.1 µM]
COc1cc(OC)c(NC2(c3ccccc3)C(=O)c3ccccc3C2=O)cc1Cl	.	-24%	.	-6	.	0%[46.1 µM]
Cc1ccccc1NC(=O)CCn1cnc2onc(-c3ccc(F)cc3)c2c1=O	.	-11%	.	-39	.	?
Nc1ncnc2c1c(-c1ccc(Oc3ccccc3)cc1)cn2C1CCCC1	?	?	?	-64*	-8%	?
CCCCCc1c(-c2cccc(Cl)c2)ncn1CCc1ccccc1OC	.	-27%	.	-6	.	.
CCNc1nc(N2CCCC2)nc(N2CCCC2)n1	11µM*	-21%	?	-32	3%	-7%[46.1 µM]
COc1ccc(CNc2ncncc2-c2cccc(NS(C)(=O)=O)c2)c(OC)c1	.	?	.	.	0%	.
C[C@]12CC[C@@H](O)C[C@@H]1CC[C@@H]1[C@@H]2CC[C@]2(C)C=CC[C@@H]12	.	-3%	.	.	.	.
CN(CC(=O)Nc1ccc(Cl)cc1)C(=O)c1sccc1-c1ccccc1	13µM*	?	.	0	.	.
COc1ccccc1N1CCN(C(=O)c2cc(-c3ccccc3)nc3c2cnn3C(C)C)CC1	.	-23%	.	37	.	.
CC1=CC[C@@H](COc2ccccc2)O[C@@]2(C1)C(=O)N(CC1CC1)c1ccccc12	.	.	20%[14.2 µM]	.	.	.
O=C(N/N=C/c1ccc[nH]1)c1ccccc1[N+](=O)[O-]	20%	1%	27%	?	-22%	?
CCCOC(=O)c1[nH]c2c(c1C)C(=O)CC(c1ccc(OC)c(OC)c1)C2 (stereo not drawn)	-29%	-22%	-9%	?	3%	-8%
COc1ccccc1-c1cc(C(F)(F)F)nc(S(=O)(=O)CCCC(=O)O)n1	28%	25µM*	?	-14	14%	7%
Cn1cccc1-c1cc(C(=O)N/N=C/c2cc(Br)ccc2O)[nH]n1	5µM*	-13%	?	-95*	2%	?
SMILES	HCV inhibitor	FMDV inh	Marburg entry inh	HCMV inh	FBPA Giardia inh	LASV entry inh
N=c1ccn(Cc2ccc(Cl)c(Cl)c2)cc1	3.5µM*	?	?	-97*	5%	-29%
O=C1CC(N2CCN(c3nc4ccccc4s3)CC2)C(=O)N1Cc1cccs1 (stereo not drawn)	14µM*	?	?	-3	2%	?
Cc1cc2c(cc3c(SCc4ccc(Cl)cc4)nncn32)o1	.	-10%	.	-20	.	-6%[46.1 µM]
CS(=O)(=O)c1ccc(Nc2nccc3[nH]c(-c4ccsc4)cc23)cc1	.	.	.	-9	.	.
O=C1N(Cc2ccccc2C(F)(F)F)c2ccccc2[C@@]12O[C@H](COc1ccccc1)CC1=C2CCC1	.	.	-24%[14.2 µM]	.	.	.
O=C(NCCN1C(=O)S/C(=C\c2ccc(Cl)c([N+](=O)[O-])c2)C1=O)C1=COCCO1	11µM*	-4%	?	2	.	?
COc1cc(Cn2c3ccc(NC(=O)CCc4ccccc4)cc3c(=O)n2C)ccc1F	.	-23%	.	-19	.	.
CC(C)C[C@@H](COCc1ccc(Cl)cc1)N1CCN(C(=O)c2ccc(C(F)(F)F)cc2)CCC1=O	.	-20%	.	-2	.	.
Cc1ccc(-c2ccc(=O)n(Cc3ccc(F)cc3)n2)cc1	-13%	-23%	0%[46.1 µM]	-63*!	-2%	-2%[46.1 µM]
COc1ccc2ncn(-c3cc(OC(C)c4ccccc4C(F)(F)F)c(C(N)=O)s3)c2c1 (stereo not drawn)	.	.	.	.	.	0.22µM*
NC(C(=O)O)c1cc(O)cc(O)c1 (stereo not drawn)	.	5%	.	.	.	.
O=C1/C(=C/c2ccccc2[N+](=O)[O-])COc2ccccc21	?	?	.	-100*	-1%	.
O=C(O)Cn1c(O)c(C2=c3ccccc3=NC2=O)sc1=O	6%	-7%	.	36	-16%	.
COc1cccc(C2C(C)CCC3C(=O)N(C)C(C(C)C)C(=O)N32)c1 (stereo not drawn)	.	.	.	.	-4%[12.9 µM]	.
Cc1ccccc1C(=O)N1CCN(c2ccc(NC(=O)c3ccc4c(c3)OCCO4)cc2)CC1	8.9µM*	7.1µM*	5µM*	-89*	12%	?
Cc1cccc(NC(=O)c2ccc(N(Cc3ccccc3)S(C)(=O)=O)cc2)c1	.	22µM*	.	-66*	.	?
CN1CCN(c2ncc3nc(-c4cc(F)cc(F)c4)c(=O)n(CCc4ccccc4)c3n2)CC1	.	-5%	.	.	0%	.
CC1CCCC(C)N1CC(O)COC1CCC(C(C)(C)C)CC1 (stereo not drawn)	13µM*	?	.	0	-17%	.
CSc1cccc(NS(=O)(=O)c2ccc3c(c2)CCN3C(C)=O)c1	5.6µM*	-21%	.	-88*	16%	.

Bioassay records (PubChem BioAssay)
